Results on seven molecules are retold here after PubChem BioAssay (NCATS).

Values without a mark were called inactive. Results filed as inconclusive are left out. The source made the active and inactive calls. Unless noted, calls come from the whole dose curve; as a rule, active = well fitted curve in the direction sought with a large enough effect; inconclusive = small, poorly fitted or top-dose-only effect, or another doubt; inactive = no such curve, though single readings can be large; an effect the other way counts as inactive or inconclusive.

Test [1] deals with Lysosomal acid glucosylceramidase (Homo sapiens) (UniProt P04062). Briefly: Glucocerebrosidase-p2 (AID 348; in the data active = potency below about 10 µM; note: potency is the fitted concentration of half-maximal effect). As to conditions: purified GBA, blue fluorogenic substrate, 40 min. The method, boiled down: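 Normal human glucocerebrosidase (0.2 nM) with blue fluorogenic substrate (80 uM final) in citrate/phosphate pH 5.9 with 10mM sodium taurocholate, 0.01% tween-20; 40 min RT, NaOH/glycine stop; fluorescence Ex 365/Em 440; AC50 from a titration from 0.6 nM upwards.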
Sequence of Lysosomal acid glucosylceramidase (Homo sapiens) (P04062 whole entry, looked up): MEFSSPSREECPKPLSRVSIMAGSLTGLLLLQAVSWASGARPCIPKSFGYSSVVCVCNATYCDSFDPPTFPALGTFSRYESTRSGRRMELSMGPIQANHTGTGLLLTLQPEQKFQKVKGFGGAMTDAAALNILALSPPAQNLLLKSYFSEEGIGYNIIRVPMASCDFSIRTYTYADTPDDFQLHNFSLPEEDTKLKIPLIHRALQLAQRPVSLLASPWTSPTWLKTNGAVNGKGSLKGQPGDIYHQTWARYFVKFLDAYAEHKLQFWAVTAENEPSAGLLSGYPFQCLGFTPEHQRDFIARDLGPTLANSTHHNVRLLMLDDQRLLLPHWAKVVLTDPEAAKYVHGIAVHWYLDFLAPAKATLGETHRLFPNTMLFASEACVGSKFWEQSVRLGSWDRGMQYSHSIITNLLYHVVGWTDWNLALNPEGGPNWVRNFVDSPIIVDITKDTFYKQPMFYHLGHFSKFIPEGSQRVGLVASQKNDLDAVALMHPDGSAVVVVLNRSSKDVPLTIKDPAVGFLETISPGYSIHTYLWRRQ

The target of test [2] is Cytochrome P450 1A2 (Homo sapiens) (UniProt P05177). Nature of the test: p450-cyp1a2 (AID 410; calls by dose curve; note: potency is the fitted concentration of half-maximal effect). As to conditions: recombinant CYP1A2, luciferin-ME demethylation, luminescence; series mostly up to 57 µM. The method, boiled down: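 O-Demethylation of luciferin 6' methyl ether by human CYP1A2 is monitored as luciferase luminescence. Substrate sits at Km (100uM); enzyme is 20nM. Values are scaled to 57 uM furafylline as maximal inhibition.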
Sequence of Cytochrome P450 1A2 (Homo sapiens) (P05177 whole entry, looked up): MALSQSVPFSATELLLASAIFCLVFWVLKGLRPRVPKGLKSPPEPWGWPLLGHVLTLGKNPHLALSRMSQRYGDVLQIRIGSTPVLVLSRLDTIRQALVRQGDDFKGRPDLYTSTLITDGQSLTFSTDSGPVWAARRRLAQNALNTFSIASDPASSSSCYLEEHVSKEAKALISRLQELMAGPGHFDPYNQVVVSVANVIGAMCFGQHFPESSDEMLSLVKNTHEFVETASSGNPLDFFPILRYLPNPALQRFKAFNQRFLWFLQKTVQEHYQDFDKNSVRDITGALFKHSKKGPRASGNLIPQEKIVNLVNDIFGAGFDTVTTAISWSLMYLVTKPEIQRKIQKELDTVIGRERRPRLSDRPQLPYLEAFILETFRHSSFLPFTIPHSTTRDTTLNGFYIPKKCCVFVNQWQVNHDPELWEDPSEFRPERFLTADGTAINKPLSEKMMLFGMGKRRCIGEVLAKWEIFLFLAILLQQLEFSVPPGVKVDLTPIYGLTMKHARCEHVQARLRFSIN

A short description of test [3]: NFAT Signaling Pathway (AID 444; active = well fitted curve in either direction with a large enough effect, not every such curve was filed as active;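 note: carbachol stimulus at about its EC50 of 1 µM final; % is set by controls: 0 for no effect and ±100 for the full control effect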). To be noted: Jurkat NFAT-bla M1, carbachol, beta-lactamase ratio, 5 h; at 7.69 µM (top of the series) unless noted. The procedure, abridged: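 Jurkat cells with NFAT-driven β-lactamase reporter and co-expressed M1 receptor, stimulated with carbachol (final 1 uM, ~EC50), compound titration, 5 h at 37 °C. CCF4 loaded 1 h at RT; 460/530 nm ratio gave %activity and AC50.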

A short description of test [4]: Stat Signaling Pathway (AID 446; active = well fitted curve in either direction with a large enough effect, not every such curve was filed as active;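 note: ME-180 cervical cancer cells given 40 pM IL-6 alongside compound; SIE-controlled beta-lactamase reporter measured as 460/530 nm FRET emission ratio; % is set by controls: 0 for no effect and ±100 for the full control effect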). As to conditions: ME-180 SIE beta-lactamase reporter, IL-6 stimulated, 5 h; at 7.69 µM (top of the series) unless noted. The method, boiled down: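 FRET read-out (405 nm excitation, 460/530 nm emission) of a beta-lactamase reporter under a STAT-inducible element in ME-180 cervical carcinoma cells. Cells with compound receive 40 pM IL-6 for 5 h. Values are normalised to AC90 stimulation and AC90 JAK-inhibitor controls.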

In test [5] the target is Glucocorticoid receptor (Homo sapiens) (UniProt P04150). Briefly: GR-GFP Redistribution (AID 450;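 active = compounds whose dose series gives a full or clear partial fitted curve of increased nuclear translocation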; note: potency is the fitted concentration of half-maximal effect). To be noted: U2OS GR-GFP nuclear translocation, laser cytometry, 2 h.
Sequence of Glucocorticoid receptor (Homo sapiens) (P04150 whole entry, looked up, the tested form may be a part): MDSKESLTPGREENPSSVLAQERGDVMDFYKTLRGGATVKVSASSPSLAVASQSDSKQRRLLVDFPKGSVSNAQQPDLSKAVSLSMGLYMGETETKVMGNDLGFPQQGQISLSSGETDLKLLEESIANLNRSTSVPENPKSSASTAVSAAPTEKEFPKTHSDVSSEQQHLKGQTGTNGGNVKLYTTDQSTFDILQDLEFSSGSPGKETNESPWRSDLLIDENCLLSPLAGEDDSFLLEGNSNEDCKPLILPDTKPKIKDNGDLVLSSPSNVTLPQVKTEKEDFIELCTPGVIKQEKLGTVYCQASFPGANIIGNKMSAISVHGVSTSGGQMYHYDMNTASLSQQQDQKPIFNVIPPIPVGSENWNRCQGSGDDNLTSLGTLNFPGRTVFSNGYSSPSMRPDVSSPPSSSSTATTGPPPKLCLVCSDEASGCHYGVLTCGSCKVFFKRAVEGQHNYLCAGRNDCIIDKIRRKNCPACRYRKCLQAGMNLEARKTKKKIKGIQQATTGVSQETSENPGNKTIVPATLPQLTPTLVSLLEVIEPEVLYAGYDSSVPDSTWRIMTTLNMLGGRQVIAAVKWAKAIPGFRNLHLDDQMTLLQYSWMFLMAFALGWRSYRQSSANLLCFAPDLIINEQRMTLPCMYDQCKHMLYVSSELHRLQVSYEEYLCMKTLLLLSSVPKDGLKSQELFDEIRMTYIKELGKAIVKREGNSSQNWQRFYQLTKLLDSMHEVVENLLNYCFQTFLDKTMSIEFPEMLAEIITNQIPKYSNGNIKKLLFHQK
The target is the same in test [6]. Nature of the test: GR-EFC Redistribution (AID 451; calls by dose curve; note: potency is the fitted concentration of half-maximal effect). To be noted: CHO-K1 GR-EFC translocation, beta-gal luminescence, 2 h. The method, boiled down: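 CHO-K1 cells expressing nuclear EA and GR-ED fragments of b-gal; compounds titrated up to 46 uM final, 2 h at 37 C. GR nuclear translocation read as complemented b-gal luminescence after 1 h RT detection.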
Test [7] has as its target Mitogen-activated protein kinase 10 (Mus musculus) (UniProt Q61831). Briefly: JNK3 AlphaScreen Assay (AID 530; active = well fitted curve in either direction with a large enough effect, not every such curve was filed as active;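 note: kinase came from lysate of stimulated human HepG2 cells; signal reports phosphorylation of biotinylated GST-cJun 1-79 at Ser73 with 10 µM ATP; % is set by controls: 0 for no effect and ±100 for the full control effect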). As to conditions: JNK3 lysate, c-Jun phosphorylation; series mostly up to 57.1 µM. The procedure, abridged:
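Activity was read by AlphaScreen after JNK3-containing HepG2 lysate (cytokine pre-activated) phosphorylated biotinylated GST-cJun with 10 uM ATP at room temperature. Phospho-Ser73 cJun antibody with Protein-A acceptor beads provided detection.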
Background: Alpha assays give light when donor and acceptor beads are brought close together.

The target in test [8] is 3',5'-cyclic-AMP phosphodiesterase 4B (Homo sapiens) (UniProt Q07343). Nature of the test: qHTS Assay for Inhibitors of PDE-IV (AID 607; active = well fitted activation curve with a large enough effect in the main read-out, with a control signal flat, not every such curve was filed as active; note: % of control where 0% means no effect). To be noted: HEK293 ACTOne CNG channel cells, membrane potential fluorescence; series mostly up to 22.9 µM. The method, boiled down:
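Cell-based read-out of cAMP via a modified cyclic nucleotide-gated channel and membrane potential dye (535/590 nm) in HEK293 cells expressing PDE4 endogenously. Compounds tested up to 22.9 uM final; 100 uM RO 20-1724 reference.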
For orientation: Quantitative high-throughput screening tests each substance at several concentrations.

Test [9] concerns the target Cytochrome P450 3A4 (Homo sapiens) (UniProt P08684). Briefly: qHTS Assay for Activators of Cytochrome P450 3A4 (AID 885). Note: nearly all actives have a fitted effect of over 65% in size. To be noted: recombinant CYP3A4, Luciferin-PPXE luminescence, 60 min; series mostly up to 57.1 µM. The procedure, abridged: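 Luminescent readout of luciferin formed from 25 uM Luciferin-PPXE (KM level) by 20 nM CYP3A4 in 200 mM KPO4, with 60 min NADPH-driven reaction at room temperature after 10 min compound exposure. Ketoconazole (57 uM) defined 100% inhibition.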

In test [10] the target is Cytochrome P450 2C19 (Homo sapiens) (UniProt P33261). Nature of the test: qHTS Assay for Inhibitors and Substrates of Cytochrome P450 2C19 (AID 899). Note: potency is the fitted concentration of half-maximal effect; nearly all actives have a fitted effect of over 60% in size. To be noted: recombinant CYP2C19, luciferin-H EGE luminescence; series mostly up to 57.1 µM. The procedure, abridged:
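5 nM human CYP2C19 with 10uM Luciferin-H EGE (at KM) in 50mM KPO4, compound preincubated 10 min at 37C, then NADPH regeneration for 60 min at 37C. Luciferin read by luminescence after detection reagent; normalized to 57uM ketoconazole as full inhibition.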

Test [11] concerns the target Dual specificity protein kinase CLK4 (Homo sapiens) (UniProt Q9HAZ1). Briefly: qHTS Assay for Inhibitors of CDC-like Kinase 4 (Kinase-Glo Assay) (AID 1770). Note: nearly all actives have a fitted effect of over 65% in size. Note: potency is the fitted concentration of half-maximal effect. As to conditions: recombinant Clk4, Kinase-Glo ATP depletion luminescence; series mostly up to 66.7 µM. The procedure, abridged:
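Recombinant human Clk4 (25 nM) phosphorylated RS repeat peptide (100 uM) with 1 uM ATP in Tris pH 7.5/MgCl2/EGTA/DTT/Triton buffer for 4.5 h at room temperature. Residual ATP was quantified by Kinase-Glo luciferase luminescence.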

For test [12] the target is unchanged. Briefly: qHTS Assay for Inhibitors of CDC-like Kinase 4 (ADP-Glo Assay) (AID 1771). Note: nearly all actives have a fitted effect of over 70% in size. Note: potency is the fitted concentration of half-maximal effect. As to conditions: recombinant CLK4, ADP-Glo luminescence; series mostly up to 80 µM. The method, boiled down:
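Compounds are pin-transferred onto substrate mix (100 uM RS peptide, 1 uM ATP), then 25 nM Clk4 is added. After 1 hr at room temperature, ADP-Glo reagent runs 45 min, detection reagent 30 min, then luminescence is read.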

Test [13] has the same target. Briefly: qHTS Assay for Inhibitors of CDC-like Kinase 4 (ADP-FP Assay) (AID 1795). Note: nearly all actives have a fitted effect of over 60% in size. Note: potency is the fitted concentration of half-maximal effect. As to conditions: Transcreener ADP fluorescence polarization; series mostly up to 50 µM. The method, boiled down:
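Recombinant human Clk4 (6.25 nM) phosphorylated RS repeat peptide (100 uM) with 1 uM ATP in Tris pH 7.5/MgCl2/EGTA/DTT/Triton buffer for one hour. ADP was quantified by Transcreener competitive fluorescence polarization against an ADP calibration curve.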

Test [14] addresses Ubiquitin carboxyl-terminal hydrolase 1 (Homo sapiens) (UniProt O94782). Nature of the test: Inhibitors of USP1/UAF1: Pilot qHTS (AID 504865).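 Note: rhodamine fluorescence freed from ubiquitin-rhodamine substrate followed over time; top concentration of the series differs between compounds; % is set by controls: 0 for no effect and ±100 for the full control effect; nearly all actives have a fitted effect of over 35% in size.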 As to conditions: purified USP1/UAF1, Ub-rhodamine cleavage fluorescence; series mostly up to 54.9 µM. The procedure, abridged: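 USP1/UAF1 complex (1nM) preincubated with compound 15 min at room temperature, then Ub-Rho substrate (150nM final) added. Fluorescence read kinetically at 480/540 nm, 6 reads every 60 seconds. Buffer: 50mM HEPES pH 7.8, 0.5mM EDTA, 0.1 mg/ml BSA, 1mM TCEP, 0.01% Tween-20.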

Test [15] can be described thus: Primary qHTS for small molecule stabilizers of the endoplasmic reticulum resident proteome: Secreted ER Calcium Modulated Protein (SERCaMP) assay (AID 1508630). Note: % is set by controls: 0 for no effect and ±100 for the full control effect. To be noted: SH-SY5Y GLuc-SERCaMP (Gaussia luciferase released on ER calcium loss) secretion, thapsigargin, luminescence; series mostly up to 38.4 µM. The procedure, abridged: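 The SH-SY5Y reporter protocol was run at 3 concentrations up to 38.3 uM (primary) or 11 concentrations (follow-up): 16 h compound, 100 nM thapsigargin for 4 h, then extracellular luciferase luminescence.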

Test [16] can be described thus: AP1 Signaling Pathway (AID 357; active = well fitted curve in either direction with a large enough effect, not every such curve was filed as active). To be noted: ME-180 (cervical carcinoma) AP-1-bla reporter, EGF-induced, beta-lactamase ratio, 5 h; at 7.69 µM (top of the series) unless noted. The procedure, abridged:
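Modulation of EGF-driven AP-1 transcription was assessed with a beta-lactamase reporter in ME-180 cells. Compound and EC50 EGF were co-incubated 5 hours at 37 °C before 2.5-hour CCF4 loading at room temperature and dual-emission reading.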

For test [17], the target named is Cytochrome P450 3A4 (Homo sapiens) (UniProt P08684). Briefly: qHTS Assay for Inhibitors and Substrates of Cytochrome P450 3A4 (AID 884). Note: potency is the fitted concentration of half-maximal effect; nearly all actives have a fitted effect of over 50% in size. To be noted: recombinant CYP3A4, Luciferin-PPXE luminescence; series mostly up to 57.1 µM. The procedure, abridged: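 Luminescent readout of luciferin produced by CYP3A4 (20 nM) dealkylation of Luciferin-PPXE, 25 uM (its KM). NADPH-driven reaction ran 60 min at RT after 10 min compound preincubation; data scaled to 57 uM ketoconazole as 100% inhibition.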
Sequence of Cytochrome P450 3A4 (Homo sapiens) (P08684 whole entry, looked up): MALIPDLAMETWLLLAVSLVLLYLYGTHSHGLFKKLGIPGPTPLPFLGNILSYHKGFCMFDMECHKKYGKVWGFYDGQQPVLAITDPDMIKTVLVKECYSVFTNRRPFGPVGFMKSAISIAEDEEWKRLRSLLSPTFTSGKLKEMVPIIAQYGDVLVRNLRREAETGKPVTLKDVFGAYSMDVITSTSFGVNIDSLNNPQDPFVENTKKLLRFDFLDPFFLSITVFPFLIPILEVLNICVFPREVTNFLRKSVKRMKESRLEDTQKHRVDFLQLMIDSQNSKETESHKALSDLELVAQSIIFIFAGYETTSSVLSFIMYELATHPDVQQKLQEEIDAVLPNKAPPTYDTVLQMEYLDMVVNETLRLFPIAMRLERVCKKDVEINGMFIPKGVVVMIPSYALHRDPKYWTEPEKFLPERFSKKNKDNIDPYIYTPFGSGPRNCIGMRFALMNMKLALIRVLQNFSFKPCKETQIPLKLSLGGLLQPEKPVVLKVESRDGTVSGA

Sequence of 3',5'-cyclic-AMP phosphodiesterase 4B (Homo sapiens) (Q07343 whole entry, looked up): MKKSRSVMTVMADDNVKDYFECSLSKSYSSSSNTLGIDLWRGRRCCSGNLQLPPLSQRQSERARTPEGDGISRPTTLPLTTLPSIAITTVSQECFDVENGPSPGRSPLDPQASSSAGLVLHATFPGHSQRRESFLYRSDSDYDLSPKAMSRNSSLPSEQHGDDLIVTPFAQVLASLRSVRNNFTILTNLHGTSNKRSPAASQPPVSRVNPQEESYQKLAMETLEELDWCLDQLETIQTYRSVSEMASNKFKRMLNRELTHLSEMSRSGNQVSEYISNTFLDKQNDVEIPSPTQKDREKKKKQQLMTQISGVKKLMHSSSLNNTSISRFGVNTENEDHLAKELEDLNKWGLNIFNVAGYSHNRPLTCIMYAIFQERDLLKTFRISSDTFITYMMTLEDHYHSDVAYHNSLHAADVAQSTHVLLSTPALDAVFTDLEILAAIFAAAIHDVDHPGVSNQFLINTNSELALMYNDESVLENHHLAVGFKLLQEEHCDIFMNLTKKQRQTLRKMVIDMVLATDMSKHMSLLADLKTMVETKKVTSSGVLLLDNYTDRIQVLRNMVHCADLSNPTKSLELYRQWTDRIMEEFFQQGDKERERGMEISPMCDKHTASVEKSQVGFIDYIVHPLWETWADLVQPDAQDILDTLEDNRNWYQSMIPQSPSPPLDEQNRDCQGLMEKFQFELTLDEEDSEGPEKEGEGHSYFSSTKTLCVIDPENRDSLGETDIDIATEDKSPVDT
Sequence of Ubiquitin carboxyl-terminal hydrolase 1 (Homo sapiens) (O94782 whole entry, looked up): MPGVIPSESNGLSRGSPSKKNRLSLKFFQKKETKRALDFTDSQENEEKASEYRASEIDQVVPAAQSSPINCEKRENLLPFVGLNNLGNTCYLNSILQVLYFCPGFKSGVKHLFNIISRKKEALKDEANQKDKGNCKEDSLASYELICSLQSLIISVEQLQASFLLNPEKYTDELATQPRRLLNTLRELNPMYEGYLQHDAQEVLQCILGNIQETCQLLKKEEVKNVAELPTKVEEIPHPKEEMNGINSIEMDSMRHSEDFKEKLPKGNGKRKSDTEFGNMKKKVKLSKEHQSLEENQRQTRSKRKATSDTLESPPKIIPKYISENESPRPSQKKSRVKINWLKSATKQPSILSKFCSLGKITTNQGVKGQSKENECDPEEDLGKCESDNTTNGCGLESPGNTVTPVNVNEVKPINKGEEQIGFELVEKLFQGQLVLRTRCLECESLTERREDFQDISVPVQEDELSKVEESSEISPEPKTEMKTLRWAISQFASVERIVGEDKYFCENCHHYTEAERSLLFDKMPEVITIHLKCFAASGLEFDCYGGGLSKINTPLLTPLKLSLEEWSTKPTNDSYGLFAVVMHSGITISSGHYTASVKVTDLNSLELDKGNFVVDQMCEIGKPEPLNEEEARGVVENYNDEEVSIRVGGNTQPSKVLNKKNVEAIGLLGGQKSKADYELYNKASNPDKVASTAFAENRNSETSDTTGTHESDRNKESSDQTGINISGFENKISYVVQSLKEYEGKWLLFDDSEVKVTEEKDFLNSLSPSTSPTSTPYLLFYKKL
Sequence of Dual specificity protein kinase CLK4 (Homo sapiens) (Q9HAZ1 whole entry, looked up): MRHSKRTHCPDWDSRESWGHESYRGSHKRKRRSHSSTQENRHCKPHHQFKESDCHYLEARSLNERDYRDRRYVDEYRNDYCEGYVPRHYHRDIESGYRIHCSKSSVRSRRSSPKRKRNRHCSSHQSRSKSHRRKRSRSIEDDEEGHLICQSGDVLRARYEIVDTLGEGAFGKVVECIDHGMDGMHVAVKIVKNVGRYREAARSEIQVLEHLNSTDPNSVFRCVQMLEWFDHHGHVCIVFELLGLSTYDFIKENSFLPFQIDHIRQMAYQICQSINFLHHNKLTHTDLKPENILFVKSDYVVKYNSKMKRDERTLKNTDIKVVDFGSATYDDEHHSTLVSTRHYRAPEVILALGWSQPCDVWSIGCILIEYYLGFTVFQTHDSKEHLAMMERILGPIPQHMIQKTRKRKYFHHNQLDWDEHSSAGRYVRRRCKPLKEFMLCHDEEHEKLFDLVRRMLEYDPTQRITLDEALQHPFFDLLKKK
Sequence of Cytochrome P450 2C19 (Homo sapiens) (P33261 whole entry, looked up): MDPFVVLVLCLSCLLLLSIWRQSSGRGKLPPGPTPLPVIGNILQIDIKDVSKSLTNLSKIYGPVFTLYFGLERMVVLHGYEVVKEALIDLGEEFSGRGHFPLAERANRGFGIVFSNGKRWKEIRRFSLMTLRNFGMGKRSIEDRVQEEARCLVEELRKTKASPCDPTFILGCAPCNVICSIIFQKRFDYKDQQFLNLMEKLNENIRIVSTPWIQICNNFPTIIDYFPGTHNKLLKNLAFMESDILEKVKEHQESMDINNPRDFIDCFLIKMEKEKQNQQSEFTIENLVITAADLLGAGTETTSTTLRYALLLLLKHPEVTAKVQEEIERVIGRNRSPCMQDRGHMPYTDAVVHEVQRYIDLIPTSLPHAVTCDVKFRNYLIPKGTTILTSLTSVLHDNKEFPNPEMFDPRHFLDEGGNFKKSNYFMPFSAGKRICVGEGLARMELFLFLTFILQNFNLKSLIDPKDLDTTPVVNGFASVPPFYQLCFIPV

As for `c1ccc(Nc2ncnc3ccc(-c4ccoc4)cc23)cc1`, the Potency in test [1] was above 11.4 µM; in [2], 1.58 µM (active); in test [5] it was above 46 µM; in test [6], above 46 µM; in [10] it was 2 µM (active); in [11], 0.708 µM (active). Besides, the Potency is 0.631 µM (active) in test [12] and 0.447 µM (active) in test [13]. Besides, the activity change, negative = inhibition in test [3] was 14.5%. In addition, in test [4], the activity, negative = inhibition is -4.75%. For the same molecule, the Potency entry in test [7], in test [8], in [9] and in [14] was “inactive” in each case. The result in test [15] was inactive.
Turning to `N#CCCn1c(=O)c(-c2cc(F)cc(F)c2)nc2cnc(Nc3ccccc3)nc21`, the Potency in test [1] was above 11.4 µM; in [5] it was above 9.22 µM; in test [6], above 46 µM. For the same molecule, the activity change, negative = inhibition in test [16] is 9.43%. For the same molecule, in [4], the activity, negative = inhibition is -15.8%. The Potency entry in [7], in test [8], in [11], in test [12], in [13] and in [14] was “inactive” throughout. Besides, in test [15], the outcome was inactive.
Take `COc1ccccc1CNc1nc(-c2ccccc2OC)nc2ccccc12`: the Potency in [1] is above 11.4 µM; in test [5] it was above 46 µM; in test [6] it was above 46 µM. For the same molecule, the activity change, negative = inhibition in test [16] is 6.17%; in test [3] it was -24.7%. Also, in test [4], the activity, negative = inhibition is -10.4%. Besides, the Potency result in [7], in [11], in [12] and in test [13] was “inactive” in each case. Further, the outcome in test [15] was inactive.
For `COc1ccc(-n2c(=O)c(-c3cccs3)nc3cnc(Nc4ccccc4)nc32)cc1`, the Potency in [1] was above 11.4 µM; in test [5], above 9.22 µM; in [6], above 46 µM. For the same molecule, in test [16], the activity change, negative = inhibition was -7.98%. Further, the activity, negative = inhibition in test [4] was -8.99%. Further, the Potency entry in [7], in [8], in test [11], in [12], in test [13] and in [14] was “inactive” throughout. Moreover, the result in test [15] was inactive.
Regarding `COCCn1c(=O)c(-c2ccc(OC)cc2)nc2cnc(OCc3ccccc3)nc21`, the figures for the Potency in test [1], in test [5] and in test [6] were above 11.4 µM, above 9.22 µM and above 46 µM, respectively. The activity change, negative = inhibition in [16] is -11.8%. In test [4], the activity, negative = inhibition is 7.46%. The Potency result in test [7], in test [9], in [11], in test [12], in test [13] and in [14] was “inactive” each time. The result in test [15] was inactive.
For the molecule `CCNc1ncc2nc(CCc3ccccc3)c(=O)n(Cc3ccc(F)cc3)c2n1`, the Potency in test [1] was above 11.4 µM; in test [2], 3.16 µM (active); in test [5], above 9.22 µM; in test [6], above 46 µM; in test [17], 2.51 µM (active). Further, the activity change, negative = inhibition in [3] is 20.5%. Also, the activity, negative = inhibition in test [4] was 26.2%. Besides, the Potency result in test [7], in test [9], in [11], in test [12], in test [13] and in test [14] was “inactive” in each case. Further, the outcome in test [15] was inactive.
Take `Cn1cc(-c2nc3cnc(Oc4cccc(Cl)c4)nc3n(C3CC3)c2=O)c2ccccc21`: the Potency in test [1] is above 11.4 µM; in [2], 12.6 µM (active); in test [5], above 9.22 µM; in test [6] it was above 46 µM. In addition, the activity change, negative = inhibition in test [3] was 6.59%. Moreover, the activity, negative = inhibition in test [4] is 9.54%. In addition, the Potency result in test [7], in test [11], in test [12], in [13] and in test [14] was “inactive” throughout. Further, the result in test [15] was inactive.
